This passage reports log2 fold change results from the supplement of paper PMC10849652.

Of roughly 7,900 targets only a part is listed; those with a hit were picked by preference. About 0.6% of all pairs of compound and target were hits. Values without a mark were called inactive.

Compound in the assay: c1cn2cc(-c3ccc4cn[nH]c4c3)nc(Nc3ccc(N4CCOCC4)cc3)c2n1 [entospletinib]
In words: log2 fold change, soluble protein after heating vs DMSO (PISA); higher = thermal stabilisation; K562 cells, 10 uM, 30 min; active = over 0.2 and 3.5 SD of the protein, either way, in both replicates (recomputed). The method, boiled down: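 K562 cells at 2×10^6 cells/mL were exposed to 10 μM compound for 30 min, then aliquots were heated for 3 min across 48°C-58°C, pooled, and extracted in PBS containing 0.5% NP-40 at 4°C. The supernatant after 21,000xg for 90 min was taken as soluble protein and measured by TMTpro 16plex LC-MS/MS with channel sums equalised. Thermal stability is reported relative to control samples, with values from duplicates. Fold changes are given on a log2 scale.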

Chain of UniProt Q9BUJ2 (Q9BUJ2 whole entry, looked up): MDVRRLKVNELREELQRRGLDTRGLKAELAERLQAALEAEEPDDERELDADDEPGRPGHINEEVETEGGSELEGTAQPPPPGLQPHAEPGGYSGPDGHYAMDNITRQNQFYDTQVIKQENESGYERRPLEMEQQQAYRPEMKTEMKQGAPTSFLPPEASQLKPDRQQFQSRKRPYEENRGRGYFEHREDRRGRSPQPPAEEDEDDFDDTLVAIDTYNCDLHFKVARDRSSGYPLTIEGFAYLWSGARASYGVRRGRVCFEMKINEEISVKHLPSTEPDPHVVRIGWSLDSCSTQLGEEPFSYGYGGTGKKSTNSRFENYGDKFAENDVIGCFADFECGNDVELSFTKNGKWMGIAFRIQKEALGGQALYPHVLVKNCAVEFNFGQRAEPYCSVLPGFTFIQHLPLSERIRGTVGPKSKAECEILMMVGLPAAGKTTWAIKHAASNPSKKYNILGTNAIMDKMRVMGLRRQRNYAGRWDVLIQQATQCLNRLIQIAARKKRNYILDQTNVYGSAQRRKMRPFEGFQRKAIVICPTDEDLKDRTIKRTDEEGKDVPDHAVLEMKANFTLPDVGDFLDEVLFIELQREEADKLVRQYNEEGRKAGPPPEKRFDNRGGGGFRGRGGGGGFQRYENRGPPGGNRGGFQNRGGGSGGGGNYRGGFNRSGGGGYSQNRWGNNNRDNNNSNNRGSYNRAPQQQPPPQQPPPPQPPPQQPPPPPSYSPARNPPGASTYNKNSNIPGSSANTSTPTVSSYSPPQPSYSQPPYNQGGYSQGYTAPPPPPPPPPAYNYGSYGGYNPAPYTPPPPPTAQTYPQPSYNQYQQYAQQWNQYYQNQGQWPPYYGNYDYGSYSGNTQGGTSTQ
Chain of UniProt P49356 (P49356 whole entry, looked up): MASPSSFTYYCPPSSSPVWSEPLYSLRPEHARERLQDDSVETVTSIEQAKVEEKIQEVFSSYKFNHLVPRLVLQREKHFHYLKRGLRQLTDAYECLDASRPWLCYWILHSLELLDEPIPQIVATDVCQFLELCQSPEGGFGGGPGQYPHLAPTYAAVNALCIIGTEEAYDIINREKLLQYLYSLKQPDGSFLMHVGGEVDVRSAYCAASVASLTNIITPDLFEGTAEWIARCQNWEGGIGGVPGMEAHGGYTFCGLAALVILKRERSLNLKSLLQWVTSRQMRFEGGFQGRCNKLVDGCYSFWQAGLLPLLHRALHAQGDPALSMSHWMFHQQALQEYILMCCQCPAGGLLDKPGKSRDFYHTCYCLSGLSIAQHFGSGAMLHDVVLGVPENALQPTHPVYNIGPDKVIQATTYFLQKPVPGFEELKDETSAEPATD
Chain of UniProt Q53T59 (Q53T59 whole entry, looked up): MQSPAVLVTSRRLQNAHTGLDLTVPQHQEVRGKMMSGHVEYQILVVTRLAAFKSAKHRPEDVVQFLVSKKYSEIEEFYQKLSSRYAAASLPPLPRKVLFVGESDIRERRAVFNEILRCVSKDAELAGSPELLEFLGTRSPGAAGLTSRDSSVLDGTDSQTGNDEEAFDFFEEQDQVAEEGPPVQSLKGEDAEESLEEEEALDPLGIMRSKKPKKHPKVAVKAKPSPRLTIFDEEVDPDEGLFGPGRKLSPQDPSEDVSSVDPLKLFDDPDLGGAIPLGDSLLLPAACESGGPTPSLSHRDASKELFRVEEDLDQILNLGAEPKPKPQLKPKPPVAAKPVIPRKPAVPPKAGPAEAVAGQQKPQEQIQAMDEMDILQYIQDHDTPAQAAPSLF
Chain of UniProt Q14956 (Q14956 whole entry, looked up): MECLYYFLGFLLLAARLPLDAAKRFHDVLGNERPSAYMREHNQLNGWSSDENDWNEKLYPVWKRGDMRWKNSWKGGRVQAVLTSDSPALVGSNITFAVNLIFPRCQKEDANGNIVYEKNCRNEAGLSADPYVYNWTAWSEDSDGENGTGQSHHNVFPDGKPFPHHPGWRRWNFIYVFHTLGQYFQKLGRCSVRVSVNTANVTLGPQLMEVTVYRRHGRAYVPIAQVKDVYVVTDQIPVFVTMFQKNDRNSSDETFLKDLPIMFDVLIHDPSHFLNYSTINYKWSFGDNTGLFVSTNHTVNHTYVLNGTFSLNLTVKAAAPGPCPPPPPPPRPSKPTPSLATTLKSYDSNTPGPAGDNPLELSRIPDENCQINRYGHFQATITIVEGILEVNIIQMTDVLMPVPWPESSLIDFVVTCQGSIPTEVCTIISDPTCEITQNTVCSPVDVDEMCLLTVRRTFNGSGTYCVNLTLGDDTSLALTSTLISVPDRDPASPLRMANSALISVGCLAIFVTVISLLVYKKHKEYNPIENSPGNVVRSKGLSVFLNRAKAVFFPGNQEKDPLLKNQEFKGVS
Chain of UniProt Q9H4A6 (Q9H4A6 whole entry, looked up): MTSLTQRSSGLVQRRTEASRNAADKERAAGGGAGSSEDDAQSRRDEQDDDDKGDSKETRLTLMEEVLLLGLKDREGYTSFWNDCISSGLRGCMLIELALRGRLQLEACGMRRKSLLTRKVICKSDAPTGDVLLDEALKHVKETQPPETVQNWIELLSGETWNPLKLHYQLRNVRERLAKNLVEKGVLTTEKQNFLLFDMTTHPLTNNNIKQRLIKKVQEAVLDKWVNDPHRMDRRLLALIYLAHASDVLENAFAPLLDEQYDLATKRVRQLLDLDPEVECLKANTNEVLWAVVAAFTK
Chain of UniProt Q96LB3 (Q96LB3 whole entry, looked up): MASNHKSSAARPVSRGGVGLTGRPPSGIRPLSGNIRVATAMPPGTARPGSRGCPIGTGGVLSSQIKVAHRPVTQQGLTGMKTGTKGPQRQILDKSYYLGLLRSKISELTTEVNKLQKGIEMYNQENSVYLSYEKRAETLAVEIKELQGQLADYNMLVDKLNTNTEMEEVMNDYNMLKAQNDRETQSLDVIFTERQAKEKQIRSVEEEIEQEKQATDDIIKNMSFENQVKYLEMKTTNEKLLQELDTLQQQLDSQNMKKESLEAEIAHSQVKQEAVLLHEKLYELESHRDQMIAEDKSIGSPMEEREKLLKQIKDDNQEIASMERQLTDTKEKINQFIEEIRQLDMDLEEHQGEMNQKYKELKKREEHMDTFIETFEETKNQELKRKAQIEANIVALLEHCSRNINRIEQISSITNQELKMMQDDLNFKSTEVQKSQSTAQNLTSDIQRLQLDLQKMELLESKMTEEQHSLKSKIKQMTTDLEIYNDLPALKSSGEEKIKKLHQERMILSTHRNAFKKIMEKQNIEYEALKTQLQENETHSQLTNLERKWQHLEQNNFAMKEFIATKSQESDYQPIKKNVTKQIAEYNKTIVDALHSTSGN
Chain of UniProt Q9UJ14 (Q9UJ14 whole entry, looked up): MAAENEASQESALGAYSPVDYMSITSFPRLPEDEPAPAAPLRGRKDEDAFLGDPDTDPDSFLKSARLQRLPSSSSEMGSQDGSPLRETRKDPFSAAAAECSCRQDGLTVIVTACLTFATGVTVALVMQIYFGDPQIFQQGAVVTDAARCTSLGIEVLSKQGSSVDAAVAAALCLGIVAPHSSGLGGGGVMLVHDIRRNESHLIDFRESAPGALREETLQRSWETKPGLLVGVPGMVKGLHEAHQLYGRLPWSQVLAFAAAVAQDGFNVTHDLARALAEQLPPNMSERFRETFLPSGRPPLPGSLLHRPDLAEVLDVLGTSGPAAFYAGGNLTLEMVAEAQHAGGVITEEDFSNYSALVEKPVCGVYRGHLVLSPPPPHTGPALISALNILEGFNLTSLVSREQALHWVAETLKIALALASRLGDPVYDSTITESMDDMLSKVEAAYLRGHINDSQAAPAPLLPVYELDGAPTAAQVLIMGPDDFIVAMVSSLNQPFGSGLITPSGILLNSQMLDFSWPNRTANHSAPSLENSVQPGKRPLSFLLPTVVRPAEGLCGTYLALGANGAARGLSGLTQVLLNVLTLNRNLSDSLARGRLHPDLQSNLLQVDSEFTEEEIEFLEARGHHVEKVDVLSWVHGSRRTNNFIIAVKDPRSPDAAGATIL
Chain of UniProt O94925 (O94925 whole entry, looked up): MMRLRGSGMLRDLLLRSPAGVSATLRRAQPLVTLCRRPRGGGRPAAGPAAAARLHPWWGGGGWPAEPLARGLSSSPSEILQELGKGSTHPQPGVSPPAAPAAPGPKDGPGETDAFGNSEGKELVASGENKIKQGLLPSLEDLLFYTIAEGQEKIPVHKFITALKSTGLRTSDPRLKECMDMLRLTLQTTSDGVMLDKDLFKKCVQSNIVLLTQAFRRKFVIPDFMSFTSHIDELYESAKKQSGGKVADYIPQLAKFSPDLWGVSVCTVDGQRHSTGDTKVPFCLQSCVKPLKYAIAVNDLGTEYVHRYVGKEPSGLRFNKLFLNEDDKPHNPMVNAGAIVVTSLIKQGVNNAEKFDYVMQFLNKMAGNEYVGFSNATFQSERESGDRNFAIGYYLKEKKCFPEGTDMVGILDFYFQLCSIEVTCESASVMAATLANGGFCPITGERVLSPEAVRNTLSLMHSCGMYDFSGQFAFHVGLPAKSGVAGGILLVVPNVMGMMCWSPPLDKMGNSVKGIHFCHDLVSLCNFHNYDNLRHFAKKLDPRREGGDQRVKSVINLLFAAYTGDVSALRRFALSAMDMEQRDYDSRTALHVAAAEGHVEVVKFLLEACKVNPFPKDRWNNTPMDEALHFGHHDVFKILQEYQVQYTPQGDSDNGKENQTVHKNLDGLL
Chain of UniProt Q00688 (Q00688 whole entry, looked up): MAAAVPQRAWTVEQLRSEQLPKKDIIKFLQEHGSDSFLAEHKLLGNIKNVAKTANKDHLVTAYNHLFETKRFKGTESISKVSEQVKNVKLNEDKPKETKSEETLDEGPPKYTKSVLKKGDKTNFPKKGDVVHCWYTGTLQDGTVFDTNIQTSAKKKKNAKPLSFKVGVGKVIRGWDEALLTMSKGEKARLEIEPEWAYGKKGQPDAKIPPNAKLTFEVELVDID
Chain of UniProt Q13907 (Q13907 whole entry, looked up): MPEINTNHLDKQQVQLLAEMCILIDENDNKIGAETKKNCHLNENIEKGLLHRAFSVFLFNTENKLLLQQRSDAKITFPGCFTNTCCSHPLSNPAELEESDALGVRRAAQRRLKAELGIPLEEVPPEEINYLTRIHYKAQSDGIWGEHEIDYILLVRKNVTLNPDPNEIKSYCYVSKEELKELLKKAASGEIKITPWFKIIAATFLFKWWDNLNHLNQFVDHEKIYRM

As for GCC2 (UniProt Q8IWJ2), the log2 fold change was 0.144. Regarding GUK1 isoform 2 (UniProt Q16774), the log2 fold change was 0.093. Consider FNTB (UniProt P49356), for which the log2 fold change was -0.143.

Regarding GOLPH3 (UniProt Q9H4A6), the log2 fold change was -0.016. In the case of IDI1 isoform 2 (UniProt Q13907) it was 0.066; in that of GGT7 (UniProt Q9UJ14), -0.019.

For GNB2 (UniProt P62879), the log2 fold change is 0.038. In the case of IFT74 (UniProt Q96LB3) it was 0.021.

For the target HSPA8 (UniProt E9PN89), the log2 fold change was 0.099. As for FASTKD1 (UniProt Q53R41), the log2 fold change is -0.11. HNRNPUL1 (UniProt Q9BUJ2): the log2 fold change is -0.029. With FMC1 (UniProt Q96HJ9), the log2 fold change is 0. In the case of GPNMB (UniProt Q14956) it was 0. In the case of HS1BP3 (UniProt Q53T59) it was -0.126; in that of HNRNPK isoform 2 (UniProt P61978), 0.064.

With GALC (UniProt P54803), the log2 fold change is 0.067. Take HEATR5B (UniProt Q9P2D3): the log2 fold change was -0.025. HIP1R (UniProt O75146): the log2 fold change is -0.029. On to GIGYF2 (UniProt Q6Y7W6), for which the log2 fold change was -0.02. On to H3-3A (UniProt P84243), for which the log2 fold change is -0.131. HDAC10 (UniProt Q969S8): the log2 fold change was 0.058. As for FKBP3 (UniProt Q00688), the log2 fold change was -0.028. In the case of GLS (UniProt O94925) it was 0.022.
